From PubChem BioAssay AID1159580 (chemical genetic matrix, 2015)
Hit rate of the full screen: of about 5,500 compounds, about 2,000 (36%) were called active. Not shown: some 18% with an inconclusive outcome. Rule as the data show it: active = normalized growth mostly below about 0.91 (no sharp cut-off); inconclusive = no clear call, values can overlap the other calls; inactive = mostly above about 0.92. The list shows a part of the results.

Assay: chemical genetic growth profiling, strain panel (AID 1159580);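 also: tested at 20 µM; growth read once vehicle control cultures reached saturation at 30 °C; 1 = growth at the plate median or of vehicle wells; lower values mean less growth of the strain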
Settings: growth OD

Measured: normalized growth

CCCCC[C@H](CC(=O)NO)C(=O)N[C@H](C(=O)N1CCC[C@H]1CO)C(C)C
inactive: S. cerevisiae deletion strains, locus YJR043C, strain POL32, hits give low values 0.978 | S. cerevisiae deletion strains, locus YJR066W, strain TOR1, hits give low values 0.934 | S. cerevisiae deletion strains, locus YJR075W, strain HOC1, hits give low values 1.04 | S. cerevisiae deletion strains, locus YKL009W, strain mrt4, hits give low values 1.03 | S. cerevisiae deletion strains, locus YKL068W, hits give low values 1.01 | S. cerevisiae deletion strains, locus YKL085W, strain MDH1 (second series), hits give low values 1.02 | S. cerevisiae deletion strains, locus YKL085W, strain MDH1, hits give low values 1.02 | S. cerevisiae deletion strains, locus YKL160W, strain elf1, hits give low values 1.01 | S. cerevisiae deletion strains, locus YKL190W, strain CNB1, hits give low values 1.01 | S. cerevisiae deletion strains, locus YKR001C, strain vps1, hits give low values 1.02 | S. cerevisiae deletion strains, locus YKR026C, strain gcn3, hits give low values 1.01 | S. cerevisiae deletion strains, locus YKR091W, strain srl3, hits give low values 1.02 | S. cerevisiae deletion strains, locus YLL001W, strain dnm1, hits give low values 1.01 | S. cerevisiae deletion strains, locus YLL026W, hits give low values 1.02 | S. cerevisiae deletion strains, locus YLL041C, strain sdh2, hits give low values 1.01 | S. cerevisiae deletion strains, locus YLR027C, strain aat2, hits give low values 1.01 | S. cerevisiae deletion strains, locus YLR039C, strain RIC1, hits give low values 0.947 | S. cerevisiae deletion strains, locus YLR058C, strain SHM2, hits give low values 1.01 | S. cerevisiae deletion strains, locus YLR102C, strain apc9, hits give low values 1.02 | S. cerevisiae deletion strains, locus YLR113W, strain HOG1, hits give low values 0.972 | S. cerevisiae deletion strains, locus YLR221C, strain rsa3, hits give low values 1.01 | S. cerevisiae deletion strains, locus YLR258W, strain gsy2, hits give low values 1.02 | S. cerevisiae deletion strains, locus YLR262C, strain YPT6 (second series), hits give low values 1.02 | S. cerevisiae deletion strains, locus YLR262C, strain YPT6, hits give low values 0.938 | S. cerevisiae deletion strains, locus YLR268W, strain sec22, hits give low values 1.03 | S. cerevisiae deletion strains, locus YLR320W, strain mms22, hits give low values 1.04 | S. cerevisiae deletion strains, locus YLR330W, strain CHS5, hits give low values 1.02 | S. cerevisiae deletion strains, locus YLR342W, strain FKS1 (second series), hits give low values 0.961 | S. cerevisiae deletion strains, locus YLR342W, strain FKS1, hits give low values 1.02 | S. cerevisiae deletion strains, locus YLR357W, strain rsc2, hits give low values 1.05 | S. cerevisiae deletion strains, locus YLR370C, strain arc18, hits give low values 1.01 | S. cerevisiae deletion strains, locus YLR371W, strain rom2, hits give low values 1.04 | S. cerevisiae deletion strains, locus YLR384C, strain iki3, hits give low values 1.02 | S. cerevisiae deletion strains, locus YLR418C, strain cdc73, hits give low values 1.02 | S. cerevisiae deletion strains, locus YML016C, strain PPZ1, hits give low values 1.02 | S. cerevisiae deletion strains, locus YML032C, strain rad52, hits give low values 1.01 | S. cerevisiae deletion strains, locus YML120C, strain ndi1, hits give low values 1.02 | S. cerevisiae deletion strains, locus YML124C, strain tub3, hits give low values 1 | S. cerevisiae deletion strains, locus YMR058W, strain fet3, hits give low values 1.01 | S. cerevisiae deletion strains, locus YMR078C, strain ctf18, hits give low values 1.02 | S. cerevisiae deletion strains, locus YMR125W, strain sto1, hits give low values 1.03 | S. cerevisiae deletion strains, locus YMR129W, hits give low values 1.01 | S. cerevisiae deletion strains, locus YMR205C, strain PFK2, hits give low values 1.04 | S. cerevisiae deletion strains, locus YMR223W, strain ubp8, hits give low values 1.02 | S. cerevisiae deletion strains, locus YMR231W, strain pep5, hits give low values 1.01 | S. cerevisiae deletion strains, locus YMR263W, strain SAP30, hits give low values 1.03 | S. cerevisiae deletion strains, locus YMR307W, strain GAS1, hits give low values 1.03 | S. cerevisiae deletion strains, locus YNL067W, strain RPL9B, hits give low values 1.04 | S. cerevisiae deletion strains, locus YNL071W, strain lat1, hits give low values 1 | S. cerevisiae deletion strains, locus YNL153C, strain GIM3, hits give low values 1.04 | S. cerevisiae deletion strains, locus YNL183C, strain NPR1, hits give low values 0.942 | S. cerevisiae deletion strains, locus YNL209W, strain ssb2, hits give low values 1.01 | S. cerevisiae deletion strains, locus YNL233W, strain BNI4, hits give low values 1.03 | S. cerevisiae deletion strains, locus YNL248C, strain rpa49, hits give low values 1 | S. cerevisiae deletion strains, locus YNL250W, strain rad50, hits give low values 1.02 | S. cerevisiae deletion strains, locus YNL271C, strain bni1, hits give low values 1.02 | S. cerevisiae deletion strains, locus YNL298W, strain CLA4, hits give low values 1.01 | S. cerevisiae deletion strains, locus YNL307C, strain MCK1, hits give low values 1.02 | S. cerevisiae deletion strains, locus YNL322C, strain KRE1 (second series), hits give low values 1.03 | S. cerevisiae deletion strains, locus YNR049C, strain mso1, hits give low values 1.02 | S. cerevisiae deletion strains, locus YNR052C, strain pop2, hits give low values 1.02 | S. cerevisiae deletion strains, locus YOL012C, strain htz1 1.13 | S. cerevisiae deletion strains, locus YOL147C, strain pex11, hits give low values 1.02 | S. cerevisiae deletion strains, locus YOR001W, strain rrp6, hits give low values 1 | S. cerevisiae deletion strains, locus YOR061W, strain CKA2, hits give low values 1 | S. cerevisiae deletion strains, locus YOR069W, strain VPS5, hits give low values 1.01 | S. cerevisiae deletion strains, locus YOR070C, strain gyp1, hits give low values 1 | S. cerevisiae deletion strains, locus YOR080W, strain dia2, hits give low values 1.03 | S. cerevisiae deletion strains, locus YOR083W, strain WHI5, hits give low values 1.02 | S. cerevisiae deletion strains, locus YOR106W, strain vam3, hits give low values 1.01 | S. cerevisiae deletion strains, locus YOR136W, strain idh2, hits give low values 1.03 | S. cerevisiae deletion strains, locus YOR144C, strain elg1, hits give low values 1.02 | S. cerevisiae deletion strains, locus YOR184W, strain ser1, hits give low values 1.01 | S. cerevisiae deletion strains, locus YOR231W, strain MKK1, hits give low values 0.989 | S. cerevisiae deletion strains, locus YOR265W, strain rbl2, hits give low values 1.01 | S. cerevisiae deletion strains, locus YOR270C, strain vph1, hits give low values 1.01 | S. cerevisiae deletion strains, locus YOR290C, strain snf2, hits give low values 1.02 | S. cerevisiae deletion strains, locus YOR316C, strain cot1, hits give low values 1.01 | S. cerevisiae deletion strains, locus YPL051W, strain arl3, hits give low values 1.02 | S. cerevisiae deletion strains, locus YPL078C, strain atp4, hits give low values 1.02 | S. cerevisiae deletion strains, locus YPL106C, strain sse1, hits give low values 1.03 | S. cerevisiae deletion strains, locus YPL240C, strain hsp82, hits give low values 1.01 | S. cerevisiae deletion strains, locus YPL256C, strain CLN2, hits give low values 0.941 | S. cerevisiae deletion strains, locus YPR119W, strain clb2, hits give low values 1.01 | S. cerevisiae deletion strains, locus YPR141C, strain kar3, hits give low values 1.02 | S. cerevisiae deletion strains, locus YPR163C, strain tif3, hits give low values 1.02 | S. cerevisiae deletion strains, locus YPR167C, strain met16, hits give low values 1.03 | S. cerevisiae deletion strains, strain wtn01, hits give low values 1.01 | S. cerevisiae strains, strain wild type, hits give low values 1.01
